KCNQ2 inh: inhibitors of rat KCNQ2 potassium channel. B-score at 10 µM. O88943. CHO-K1 KCNQ2, FluxOR thallium flux, 20 min; active compounds read low. 310,000 compounds, 1.1% hits;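 active = fluorescence ratio B-score at most minus 3 library SDs, with starting brightness B-score within 2 library SDs, cut at about -5.5 in these data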
KCNQ2 enhance: KCNQ2 (rat) channel potentiation; O88943; CHO-K1 KCNQ2, FluxOR thallium flux fluorescence; active compounds read high; B-score at 10 µM; 310,000 compounds, 0.54% hits; AID 2239;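 active = fluorescence ratio B-score at least 3 SD of library B-scores, with initial fluorescence B-score within 3 of them, cut at about 5.3 in these data; same plate scores as AID 2156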;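 note: B-score of peak minus minimum over baseline fluorescence ratio after K+ and Tl+ stimulus; positive B-score means potentiation of KCNQ2 with more thallium influx and brighter signal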
KCNQ2 block conf: confirmation of rat KCNQ2 potassium channel inhibitors. shares compounds with KCNQ2 inh. KCNQ2-expressing cells, thallium flux, inhibition; active compounds read low. activity change, negative = inhibition, % at 10 µM. 1,000 compounds, 57% hits. AID 493025;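 note: 0% = vehicle wells and values are ratio percent relative to vehicle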
KCNQ1 spec: human KCNQ1 activity in KCNQ2 inhibitor specificity screen. shares compounds with KCNQ2 inh. KCNQ1-expressing cells, FluxOR thallium flux fluorescence; active compounds read low. activity change, negative = inhibition, % at 10 µM. 1,000 compounds, 15% hits;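 active = activity change at least 3 SD of negative controls below their mean in both duplicate wells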;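 note: CHO cells stably transfected with KCNQ1 and depolarized by potassium stimulus; peak minus minimum fluorescence over baseline after thallium addition; 0% = vehicle negative control and -100% = blank without thallium stimulus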
CHO parental ctr: KCNQ2 inhibitor counter-screen hit in parental CHO cells | shares compounds with KCNQ2 inh | thallium flux counter-screen; active compounds read low | activity change, % at 10 µM | 1,000 compounds, 14% hits | AID 493029;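 note: 0% = vehicle negative controls with stimulus buffer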
KCNQ2 inh confirm: blocks rat KCNQ2 current in automated patch clamp; shares compounds with KCNQ2 inh; KCNQ2-expressing cells; calls only at 10 µM; 550 compounds, 49% hits
Numbers without * were called inactive; i = inactive; / = not tested or not shown; + = active, no number. In the library only some 1.6% were active in any assay of this set; here they are far more common. Unless noted, the rule behind the calls is not given here.

SMILES | KCNQ2 inh | KCNQ2 enhance | KCNQ2 block conf | KCNQ1 spec | CHO parental ctr | others
O=C(N/N=C/c1cccs1)c1ccc2c(c1)OCO2 | i | 1.31 | / | / | /
O=C(O)/C=C/c1cccc(OCc2ccccc2)c1 | i | 0.1 | / | / | /
O=C(Nc1ccc(N2CCN(C(=O)c3ccccc3F)CC2)cc1)c1cncc(Br)c1 | i | 0.1 | / | / | /
O=C(Cc1ccc([N+](=O)[O-])cc1)N/N=C/c1ccc([N+](=O)[O-])o1 | i | / | / | / | /
CCCCc1ccc(N2C(=NC(=O)C3CCCO3)SC3CS(=O)(=O)CC32)cc1 (stereo unspecified) | i | / | / | / | /
CC(C)NC(=O)Cn1cc(S(=O)(=O)N2CCCC2)c(S(=O)(=O)N2CCCC2)c1 | i | 0.34 | / | / | /
CC(=O)NCC(=O)OCC(=O)c1ccc(C)c(C)c1 | i | / | / | / | /
COc1cccc(NC(=O)Cn2nnc(C(=O)NCCc3ccccc3)c2N)c1 | i | / | / | / | /
Cc1cccc2sc(NNC(=O)c3cc(-c4cccs4)nc4ccccc34)nc12 | i | 0.16 | / | / | /
Cc1cccc(N(C(=O)Cc2cccs2)C(C(=O)NC2CCCC2)c2ccncc2)c1 (stereo unspecified) | i | / | / | / | /
CN(CC(=O)NC1(C)CCS(=O)(=O)C1)S(=O)(=O)c1ccc(Cl)cc1 (stereo unspecified) | i | 0.64 | / | / | /
Cn1c(=O)c2sccc2n2c(CCCC(=O)NCc3ccco3)nnc12 | i | / | / | / | /
Cc1ccc2nc(NC(=O)c3ccco3)sc2c1 | i | 0.98 | / | / | /
CCCS(=O)(=O)c1nnnn1-c1cccc(OC)c1 | i | / | / | / | /
O=C(Nc1ccc(S(=O)(=O)Nc2ncccn2)cc1)C1CC(=O)N(c2ccc(Cl)cc2)C1 (stereo unspecified) | i | / | / | / | /
Cc1ccc(N2CC(C(=O)OCc3nc(N)nc(Nc4ccccc4C)n3)CC2=O)cc1 (stereo unspecified) | i | 0.86 | / | / | /
COc1ccccc1-c1cc(C(F)(F)F)nc(N2CCCCC2)n1 | -9.68* | -9.68 | i | i | i
Cc1cc(NC(=O)c2cc(-c3cccc(OCC(C)C)c3)nc3ccccc23)no1 | -11.3* | -11.3 | -20.5%* | i | i | KCNQ2 inh confirm=i
CCOC(=O)c1cnc2c(F)ccc(F)c2c1Sc1ccccc1 | -7.57* | -7.57 | i | i | i
CC(C)=CCc1c(O)cc(O)c2c(=O)c(O[C@@H]3O[C@@H](C)[C@H](O)[C@@H](O)[C@H]3O)c(-c3ccc(O)cc3)oc12 | -7.1* | -7.1 | -40.0%* | -35.5%* | -23.0%* | KCNQ2 inh confirm=i
N/C(=N\OC(=O)c1cnn(-c2ccccc2)c1C(F)(F)F)c1ccc(C(F)(F)F)cc1 | i | 0.52 | / | / | /
CC1Cc2ccccc2N1C(=O)CCN1C(=O)C2C3C=CC(C3)C2C1=O (stereo unspecified) | i | 0.21 | / | / | /
COc1cc(C(=O)N(C)CCOc2ccc(C)cc2)ccc1OC1CCN(C(C)=O)CC1 | i | / | / | / | /
CCOc1ccc(OCCC(=O)OCC(=O)Nc2ccc(N3CCOCC3)cc2)cc1 | i | 0.66 | / | / | /
CC1CN(S(=O)(=O)c2cccc(C(=O)Nc3ccccc3N3CCCCC3)c2)CC(C)O1 (stereo unspecified) | -9.51* | -9.51 | -29.0%* | i | i | KCNQ2 inh confirm=i
SMILES | KCNQ2 inh | KCNQ2 enhance | KCNQ2 block conf | KCNQ1 spec | CHO parental ctr | others
C=CCn1c(=O)c(C(=O)Nc2ccc(C)cn2)c(O)c2ccccc21 | i | / | / | / | /
C=C(C)C1CC=C(C)/C(=N/NC(=O)COc2cccc(C)c2)C1 (stereo unspecified) | i | 1.41 | / | / | /
C=C(C)c1cccc(C(C)(C)NC(=O)N(Cc2ccccc2)Cc2ccco2)c1 | -8.68* | -8.68 | -23.0%* | i | i | KCNQ2 inh confirm=i
O=[N+]([O-])c1cc([N+](=O)[O-])c2c(=Nc3ccccc3)n(-c3ccccc3)n(O)c2c1 | -9.75* | -9.75 | -34.0%* | -39.5%* | -27.5%* | KCNQ2 inh confirm=+
O=C(COC(=O)/C(=C/c1cccs1)c1cccs1)NC(c1ccccc1)c1ccccc1 | -8.64* | -8.64 | i | i | i
CC(OC(=O)c1nc(-c2ccccc2)n(-c2ccccc2)n1)C(=O)Nc1cc(Cl)cc(Cl)c1 (stereo unspecified) | -6.86* | -6.86 | i | i | i
Cn1c(C(=O)N(Cc2ccccc2)Cc2ccccn2)cc2sccc21 | -8.26* | -8.26 | i | i | i
Cn1cc(/C=N/n2cnc3sc4c(c3c2=O)CCCC4)c2ccccc21 | -9.24* | -9.24 | i | i | i
O=C(Nc1ccccc1C(=O)O)/C(=C/c1ccc(Cl)cc1Cl)NC(=O)c1ccco1 | i | / | / | / | /
Clc1ccccc1CSc1cc2c(nn1)-c1ccccc1CC2 | -8.09* | -8.09 | -19.0%* | i | i | KCNQ2 inh confirm=i
